Results as given in the supplement of paper PMC8285479.
Structures can show the parent of a compound that is named as a salt. ± gives the standard deviation of the averaged measurements. Whole data set: some 1,900 compounds, median “normalised cell viability (NPI; 0 = phenylarsine oxide control, 1 = DMSO control)” near 1, cut for the lowest 2% near 0.039. Shown is part of a subset that was picked to be rich in the lowest values.

Tested on: NCI-H1944
Assay: normalised cell viability (NPI; 0 = phenylarsine oxide control, 1 = DMSO control) (fraction of DMSO control); NCI-H1944 is a non-small cell lung cancer line; higher = more viable cells (less compound toxicity)
Settings: 6 days
[1] = glucocorticoid arm: hydrocortisone 2.75 uM co-treatment, compound 1 µM
[2] = glucocorticoid arm: hydrocortisone 2.75 uM co-treatment, compound 5 µM
[3] = glucocorticoid arm: hydrocortisone 2.75 uM pre-treated 2 days and continued, compound 1 µM
[4] = glucocorticoid arm: hydrocortisone 2.75 uM pre-treated 2 days and continued, compound 5 µM
[5] = glucocorticoid arm: vehicle, compound 1 µM
[6] = glucocorticoid arm: vehicle, compound 5 µM
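Also: CTB read-out in 384-well plates, triplicate wells, NPI normalised per plate against 1 µM phenylarsine oxide (0) and 0.1% DMSO (1) controls.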

Row | Structure (SMILES) | normalised cell viability [1] | normalised cell viability [2] | normalised cell viability [3] | normalised cell viability [4] | normalised cell viability [5] | normalised cell viability [6]
1 | CC(=O)O[C@H]1C(=O)[C@@]2(C)[C@H]([C@H](OC(=O)c3ccccc3)[C@]3(O)C[C@H](OC(=O)[C@H](O)[C@@H](NC(=O)c4ccccc4)c4ccccc4)C(C)=C1C3(C)C)[C@]1(OC(C)=O)CO[C@@H]1C[C@@H]2O [Paclitaxel; Taxol] | 0.131 ± 0.0057 | 1.03 ± 0.01 | 0.466 ± 0.032 | 1.02 ± 0.011 | 0.0302 ± 0.0049 | 1.01 ± 0.01
2 | CC(=O)O[C@@]12CO[C@@H]1C[C@H](O)[C@@]1(C)C(=O)[C@H](O)C3=C(C)[C@@H](OC(=O)[C@H](O)[C@@H](NC(=O)OC(C)(C)C)c4ccccc4)C[C@@](O)([C@@H](OC(=O)c4ccccc4)[C@H]21)C3(C)C [Docetaxel] | 0.159 ± 0.0035 | 0.163 ± 0.0095 | 0.462 ± 0.023 | 0.518 ± 0.015 | 0.049 ± 0.0034 | 0.0428 ± 0.0097
3 | CO[C@H]1C(=O)[C@]2(C)[C@@H](OC)C[C@H]3OC[C@@]3(OC(C)=O)[C@H]2[C@H](OC(=O)c2ccccc2)[C@]2(O)C[C@H](OC(=O)[C@H](O)[C@@H](NC(=O)OC(C)(C)C)c3ccccc3)C(C)=C1C2(C)C [Cabazitaxel] | 0.191 ± 0.012 | 1.05 ± 0.021 | 0.468 ± 0.0065 | 1.05 ± 0.015 | 0.0505 ± 0.01 | 1.007 ± 0.0058
4 | CC(=O)O[C@H]1C(=O)[C@@]2(C)[C@H]([C@H](OC(=O)c3ccccc3)[C@]3(O)C[C@H](OC(=O)[C@H](O)[C@@H](NC(=O)c4ccccc4)c4ccccc4)C(C)=C1C3(C)C)[C@]1(OC(C)=O)CO[C@@H]1C[C@@H]2O [Taxol] | 0.122 ± 0.012 | 0.117 ± 0.015 | 0.8513 ± 0.0064 | 0.802 ± 0.051 | 0.0515 ± 0.0084 | 0.0382 ± 0.0051
5 | COC(=O)C1=C(C)NC(C)=C([N+](=O)[O-])C1c1ccccc1C(F)(F)F (racemic) | 0.99 ± 0.0072 | 0.942 ± 0.02 | 0.9753 ± 0.0031 | 0.9355 ± 0.00071 | 0.962 ± 0.01 | 0.947 ± 0.011
6 | CC[C@]1(O)C[C@@H]2CN(CCc3c([nH]c4ccccc34)[C@@](C(=O)OC)(c3cc4c(cc3OC)N(C)[C@H]3[C@@](O)(C(=O)OC)[C@H](OC(C)=O)[C@]5(CC)C=CCN6CC[C@]43[C@@H]65)C2)C1 [Vinblastine sulfate salt] | 0.361 ± 0.02 | 0.337 ± 0.021 | 0.795 ± 0.17 | 0.94 ± 0.023 | 0.0757 ± 0.0017 | 0.0495 ± 0.005
7 | CCC1=C[C@@H]2CN(C1)Cc1c([nH]c3ccccc13)[C@@](C(=O)OC)(c1cc3c(cc1OC)N(C)[C@H]1[C@@](O)(C(=O)OC)[C@H](OC(C)=O)[C@]4(CC)C=CCN5CC[C@]31[C@@H]54)C2 [Vinorelbine tartrate] | 0.327 ± 0.0017 | 0.35 ± 0.02 | 0.629 ± 0.017 | 0.683 ± 0.036 | 0.0577 ± 0.0028 | 0.0356 ± 0.0026
8 | CC[C@]1(O)C[C@@H]2CN(CCc3c([nH]c4ccccc34)[C@@](C(=O)OC)(c3cc4c(cc3OC)N(C)[C@H]3[C@@](O)(C(=O)OC)[C@H](OC(C)=O)[C@]5(CC)C=CCN6CC[C@]43[C@@H]65)C2)C1 [Vinblastine sulfate salt; Vinblastine sulfate] | 0.354 ± 0.019 | 1.023 ± 0.0058 | 0.621 ± 0.029 | 1.03 ± 0.027 | 0.0439 ± 0.00099 | 1.017 ± 0.0058
9 | C=CCN1CCc2c(cc(O)c(O)c2Br)[C@@H](c2ccccc2)C1 [R(+)-6-Bromo-APB hydrobromide] | 0.986 ± 0.017 | 1.01 | 0.989 ± 0.0095 | 1 ± 0.011 | 0.976 ± 0.011 | 0.9827 ± 0.0035
10 | Cc1cc(C)c(/C=C2\C(=O)Nc3ccccc32)[nH]1 [Semaxanib (SU5416)] | 1.09 ± 0.011 | 1.15 ± 0.046 | 1.09 ± 0.011 | 1.11 ± 0.017 | 1.023 ± 0.0058 | 1.027 ± 0.0058
11 | COc1c/c(=C2\C=c3ccccc3=N2)[nH]/c1=C\c1[nH]c(C)cc1C [Obatoclax mesylate (GX15-070)] | 0.972 ± 0.014 | 0.42 ± 0.019 | 1 ± 0.0087 | 1.03 ± 0.015 | 0.564 ± 0.07 | 0.0292 ± 0.0041
12 | Cc1cc(C)c(/C=C2\C(=O)Nc3ccccc32)[nH]1 | 1.06 ± 0.01 | 1.09 ± 0.015 | 1.07 ± 0.044 | 1.12 ± 0.017 | 1.03 | 1.03 ± 0.011
13 | O=C(O)CCC(NC(=O)c1ccccc1C(=O)O)C(=O)O [Phthalamoyl-L-glutamic acid trisodium] | 0.9933 ± 0.0031 | 1.06 ± 0.021 | 0.869 ± 0.23 | 1.03 ± 0.025 | 0.997 ± 0.0052 | 1.006 ± 0.0063
14 | CC(NC(=O)Cc1cc(F)cc(F)c1)C(=O)NC1C(=O)N(C)c2ccccc2-c2ccccc21 (configuration not stated) | 0.977 ± 0.0072 | 0.998 ± 0.0035 | 0.983 ± 0.015 | 0.999 ± 0.019 | 0.9847 ± 0.0057 | 0.9813 ± 0.007
15 | COc1cc(=O)n(C)c2c(OCC(O)C(C)(C)O)cccc12 (configuration not stated) [Foliosidine] | 1.005 ± 0.0081 | 0.99 ± 0.01 | 0.9877 ± 0.0067 | 0.981 ± 0.012 | 0.998 ± 0.011 | 0.9963 ± 0.0021
16 | CC(C)(C)OC(=O)Nc1ccc(-c2cc(C(=O)NCCCCCCC(=O)NO)no2)cc1 | 0.9572 ± 0.0081 | 0.244 ± 0.23 | 0.991 ± 0.025 | 0.677 ± 0.31 | 0.806 ± 0.15 | 0.0189 ± 0.02
17 | O=C(CCCCCCC(=O)Nc1ccccc1)NO [Vorinostat; SAHA] | 0.928 ± 0.018 | 1.04 ± 0.04 | 0.95 ± 0.0036 | 1.02 | 0.995 ± 0.015 | 0.9983 ± 0.0029
18 | O=C(CCCCCCC(=O)Nc1ccccc1)NO [Vorinostat (SAHA, MK0683)] | 0.94 ± 0.017 | 0.585 ± 0.025 | 0.959 ± 0.0017 | 0.955 ± 0.048 | 1.003 ± 0.0058 | 0.0617 ± 0.0036
19 | O=C(CCCCCCC(=O)Nc1ccccc1)NO | 0.959 ± 0.016 | 0.569 ± 0.04 | 0.978 ± 0.013 | 0.912 ± 0.015 | 0.969 ± 0.011 | 0.075 ± 0.0018
20 | N=C(N)NCCC[C@H](N)C(=O)O [L-Arginine] | 1 ± 0.018 | 0.997 ± 0.0027 | 0.994 ± 0.0066 | 1 ± 0.011 | 0.986 ± 0.0085 | 1.001 ± 0.0081
21 | CC1(C)CNc2cc(NC(=O)c3cccnc3NCc3ccncc3)ccc21 [Motesanib Diphosphate] | 1.02 ± 0.011 | 1 ± 0.031 | 1 ± 0.012 | 0.992 ± 0.026 | 1.001 ± 0.0076 | 1.002 ± 0.0076
22 | O=C1NC(=O)C(=Cc2ccc(-c3ccc(F)cc3)o2)S1 (stereo in doubt) | 1 ± 0.018 | 1 ± 0.014 | 0.996 ± 0.013 | 1.01 | 0.991 ± 0.0027 | 0.9913 ± 0.0083
